# Reference: PubChem BioAssay (NCATS)
# Results filed as inconclusive are left out. A call without a number means that no potency is given here. Values without a mark were called inactive. Active and inactive are the calls of the source. The call rests on the fitted dose curve; in most records, active means well fitted inhibition curve with a large enough effect; inconclusive means small, poorly fitted or top-dose-only effect; inactive means flat fitted curve, though single readings scatter.
# Experiments:
# [1] = qHTS profiling for inhibitors of Plasmodium falciparum proliferation (AID 504749); further: nearly all actives have a fitted effect of over 60% in size; settings: P. falciparum in erythrocytes, SYBR Green DNA, 72 h
# How it was run: (§1)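 SYBR Green fluorescence (ex 485 nm, em 535 nm) reports parasite DNA after 72 h compound exposure of infected red cells at 0.3% parasitemia, 2.5% hematocrit; signal normalized to 0.29 uM artemisinin and vehicle wells.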
# 3D7 = assay: as above; settings: P. falciparum in erythrocytes, SYBR Green DNA, 72 h; series mostly up to 28.7 µM
# How it was run: as §1
# AA1029 = assay: as above; settings: P. falciparum in erythrocytes, SYBR Green DNA, 72 h; series mostly up to 28.7 µM
# How it was run: as §1
# AS120 = assay: as above; settings: P. falciparum in erythrocytes, SYBR Green DNA, 72 h; series mostly up to 28.7 µM
# How it was run: as §1
# ATS189 = assay: as above; settings: P. falciparum in erythrocytes, SYBR Green DNA, 72 h; series mostly up to 28.7 µM
# How it was run: as §1
# ATS95 = assay: as above; settings: P. falciparum in erythrocytes, SYBR Green DNA, 72 h; series mostly up to 28.7 µM
# How it was run: as §1
# C2A = assay: as above; settings: P. falciparum in erythrocytes, SYBR Green DNA, 72 h; series mostly up to 28.7 µM
# How it was run: as §1
# CP185 = assay: as above; settings: P. falciparum in erythrocytes, SYBR Green DNA, 72 h; series mostly up to 28.7 µM
# How it was run: as §1
# CP191 = assay: as above; settings: P. falciparum in erythrocytes, SYBR Green DNA, 72 h; series mostly up to 28.7 µM
# How it was run: as §1
# CP192 = assay: as above; settings: P. falciparum in erythrocytes, SYBR Green DNA, 72 h; series mostly up to 28.7 µM
# How it was run: as §1
# CP194 = assay: as above; settings: P. falciparum in erythrocytes, SYBR Green DNA, 72 h; series mostly up to 28.7 µM
# How it was run: as §1
# CP201 = assay: as above; settings: P. falciparum in erythrocytes, SYBR Green DNA, 72 h; series mostly up to 28.7 µM
# How it was run: as §1
# CP203 = assay: as above; settings: P. falciparum in erythrocytes, SYBR Green DNA, 72 h; series mostly up to 28.7 µM
# How it was run: as §1
# CP211 = assay: as above; settings: P. falciparum in erythrocytes, SYBR Green DNA, 72 h; series mostly up to 28.7 µM
# How it was run: as §1
# CP215 = assay: as above; settings: P. falciparum in erythrocytes, SYBR Green DNA, 72 h; series mostly up to 28.7 µM
# How it was run: as §1
# CP217 = assay: as above; settings: P. falciparum in erythrocytes, SYBR Green DNA, 72 h; series mostly up to 28.7 µM
# How it was run: as §1
# CP237 = assay: as above; settings: P. falciparum in erythrocytes, SYBR Green DNA, 72 h; series mostly up to 28.7 µM
# How it was run: as §1
# CP238 = assay: as above; settings: P. falciparum in erythrocytes, SYBR Green DNA, 72 h; series mostly up to 28.7 µM
# How it was run: as §1
# CP247 = assay: as above; settings: P. falciparum in erythrocytes, SYBR Green DNA, 72 h; series mostly up to 28.7 µM
# How it was run: as §1
# 7G8 = assay: as above; settings: P. falciparum in erythrocytes, SYBR Green DNA, 72 h; series mostly up to 28.7 µM
# How it was run: as §1
# [2] = at 28.7 µM (top of the series), parasite line A
# [3] = at 28.7 µM (top of the series), parasite line B
# [4] = at 12.8 µM (top of the series), parasite line A
# [5] = at 12.8 µM (top of the series), parasite line B
# Potency means the concentration at half of the fitted maximal effect.
structure (smiles),measurement,setting,value
NC(=O)[C@@H]1CCCN1C(=O)[C@H](Cc1cnc[nH]1)NC(=O)[C@@H]1CCC(=O)N1,"activity, negative = inhibition",[1]; [2],0.117%
same,"activity, negative = inhibition",[1]; [3],4.94%
same,Potency,3D7,inactive
same,Potency,AA1029,inactive
same,Potency,AS120,inactive
same,Potency,ATS189,inactive
same,Potency,ATS95,inactive
same,Potency,C2A,inactive
same,Potency,CP185,inactive
same,Potency,CP191,inactive
same,Potency,CP192,inactive
same,Potency,CP194,inactive
same,Potency,CP201,inactive
same,Potency,CP203,inactive
same,Potency,CP211,inactive
same,Potency,CP215,inactive
same,Potency,CP217,inactive
same,Potency,CP237,inactive
same,Potency,CP238,inactive
same,Potency,CP247,inactive
CCOc1cc(-c2nccc3cc(OC)c(OC)cc23)cc(OCC)c1OCC,Potency,[1]; parasite line A,8.91 µM (active)
same,Potency,[1]; parasite line B,11.2 µM (active)
same,Potency,7G8,11.2 µM (active)
same,Potency,C2A,inactive
same,Potency,CP191,11.2 µM (active)
same,Potency,CP238,inactive
COc1ccc2c(=O)c(C)c(-c3ccccc3)oc2c1CN(C)C,"activity, negative = inhibition",[1]; [2],-2.15%
same,"activity, negative = inhibition",[1]; [3],-7.38%
same,Potency,3D7,inactive
same,Potency,AS120,inactive
same,Potency,ATS189,inactive
same,Potency,C2A,inactive
same,Potency,CP185,inactive
same,Potency,CP191,inactive
same,Potency,CP192,inactive
same,Potency,CP194,inactive
same,Potency,CP201,inactive
same,Potency,CP203,inactive
same,Potency,CP211,inactive
same,Potency,CP217,inactive
same,Potency,CP238,inactive
same,Potency,CP247,inactive
CN(C)CCOc1ccc(/C(=C(/CCCl)c2ccccc2)c2ccccc2)cc1,"activity, negative = inhibition",[1]; [2],-4.58%
same,"activity, negative = inhibition",[1]; [3],-0.289%
same,Potency,3D7,inactive
same,Potency,AA1029,inactive
same,Potency,AS120,inactive
same,Potency,ATS189,inactive
same,Potency,C2A,inactive
same,Potency,CP185,inactive
same,Potency,CP191,inactive
same,Potency,CP192,inactive
same,Potency,CP194,inactive
same,Potency,CP201,inactive
same,Potency,CP203,inactive
same,Potency,CP211,inactive
same,Potency,CP215,inactive
same,Potency,CP217,inactive
same,Potency,CP237,inactive
same,Potency,CP238,inactive
same,Potency,CP247,inactive
CN1CCc2c(c3ccccc3n2Cc2ccccc2)C1,"activity, negative = inhibition",[1]; [4],-0.349%
same,"activity, negative = inhibition",[1]; [5],-7.12%
same,Potency,3D7,inactive
same,Potency,AS120,inactive
same,Potency,ATS189,inactive
same,Potency,C2A,inactive
same,Potency,CP185,inactive
same,Potency,CP191,inactive
same,Potency,CP192,inactive
same,Potency,CP201,inactive
same,Potency,CP217,inactive
same,Potency,CP237,5.01 µM (active)
same,Potency,CP238,inactive
same,Potency,CP247,inactive
CCCCCc1ccc(C)cc1O,"activity, negative = inhibition",[1]; [2],-9.62%
same,Potency,3D7,inactive
same,Potency,7G8,12.6 µM (active)
same,Potency,AA1029,inactive
same,Potency,AS120,inactive
same,Potency,ATS189,inactive
same,Potency,ATS95,inactive
same,Potency,C2A,inactive
same,Potency,CP185,inactive
same,Potency,CP191,inactive
same,Potency,CP192,inactive
same,Potency,CP194,inactive
same,Potency,CP201,inactive
same,Potency,CP203,inactive
same,Potency,CP211,inactive
same,Potency,CP215,inactive
same,Potency,CP217,inactive
same,Potency,CP237,inactive
same,Potency,CP238,inactive
CS(=O)(=O)c1ccc([C@@H](O)[C@@H](COC(=O)CN)NC(=O)C(Cl)Cl)cc1,"activity, negative = inhibition",[1]; [2],-27.9%
same,"activity, negative = inhibition",[1]; [3],-23.7%
same,Potency,3D7,inactive
same,Potency,AS120,inactive
same,Potency,ATS189,inactive
same,Potency,CP191,inactive
same,Potency,CP192,inactive
same,Potency,CP247,inactive
O=C(CCCN1CCC(C(=O)c2ccc(F)cc2)CC1)c1ccc(F)cc1,"activity, negative = inhibition",[1]; [2],-20.7%
same,"activity, negative = inhibition",[1]; [3],15.1%
same,Potency,7G8,11.2 µM (active)
same,Potency,AA1029,inactive
same,Potency,AS120,inactive
same,Potency,C2A,inactive
same,Potency,CP185,inactive
same,Potency,CP191,2 µM (active)
same,Potency,CP192,inactive
same,Potency,CP201,inactive
same,Potency,CP211,inactive
same,Potency,CP215,inactive
same,Potency,CP217,inactive
same,Potency,CP238,inactive
CC(C)C1=CC2=CC[C@@H]3[C@](C)(CCC[C@@]3(C)C(=O)O)[C@H]2CC1,"activity, negative = inhibition",[1]; [2],-4.25%
same,"activity, negative = inhibition",[1]; [3],-11.9%
same,Potency,3D7,inactive
same,Potency,AA1029,inactive
same,Potency,AS120,inactive
same,Potency,ATS189,inactive
same,Potency,ATS95,inactive
same,Potency,C2A,inactive
same,Potency,CP185,inactive
same,Potency,CP191,inactive
same,Potency,CP217,inactive
same,Potency,CP237,inactive
same,Potency,CP238,inactive
same,Potency,CP247,inactive
CCSc1ccc2c(c1)N(CCCN1CCN(C)CC1)c1ccccc1S2,"activity, negative = inhibition",[1]; [4],14.2%
same,"activity, negative = inhibition",[1]; [5],7.58%
same,Potency,3D7,inactive
same,Potency,AA1029,inactive
same,Potency,AS120,inactive
same,Potency,ATS189,inactive
same,Potency,ATS95,inactive
same,Potency,C2A,inactive
same,Potency,CP185,inactive
same,Potency,CP191,inactive
same,Potency,CP192,inactive
same,Potency,CP194,inactive
same,Potency,CP201,inactive
same,Potency,CP203,inactive
same,Potency,CP211,inactive
same,Potency,CP215,inactive
same,Potency,CP217,inactive
same,Potency,CP237,inactive
same,Potency,CP238,inactive
same,Potency,CP247,inactive
CC(=O)[C@H]1CC[C@H]2[C@@H]3C=CC4=CC(=O)CC[C@@]4(C)[C@H]3CC[C@]12C,"activity, negative = inhibition",[1]; [4],0.59%
same,"activity, negative = inhibition",[1]; [5],-8.1%
same,Potency,7G8,inactive
same,Potency,AA1029,inactive
same,Potency,AS120,inactive
same,Potency,ATS189,inactive
same,Potency,ATS95,inactive
same,Potency,C2A,inactive
same,Potency,CP185,inactive
same,Potency,CP191,inactive
same,Potency,CP192,inactive
same,Potency,CP194,inactive
same,Potency,CP201,inactive
same,Potency,CP203,inactive
same,Potency,CP211,inactive
same,Potency,CP215,inactive
same,Potency,CP217,inactive
same,Potency,CP237,inactive
same,Potency,CP238,inactive
same,Potency,CP247,inactive
CN1C(C(=O)Nc2ccccn2)C(=O)c2sc(Cl)cc2S1(=O)=O (stereo unspecified),"activity, negative = inhibition",[1]; [2],8.71%
same,"activity, negative = inhibition",[1]; [3],-14.1%
same,Potency,3D7,inactive
same,Potency,AA1029,inactive
same,Potency,AS120,inactive
same,Potency,ATS189,inactive
same,Potency,ATS95,inactive
same,Potency,C2A,inactive
same,Potency,CP185,inactive
same,Potency,CP191,inactive
same,Potency,CP192,inactive
same,Potency,CP194,inactive
same,Potency,CP201,inactive
same,Potency,CP211,inactive
same,Potency,CP215,inactive
same,Potency,CP217,inactive
same,Potency,CP238,inactive
same,Potency,CP247,inactive
COC(=O)[C@@H](N)CS,"activity, negative = inhibition",[1]; [2],-8.41%
same,"activity, negative = inhibition",[1]; [3],10.4%
same,Potency,7G8,inactive
same,Potency,AA1029,inactive
same,Potency,AS120,inactive
same,Potency,ATS189,inactive
same,Potency,C2A,inactive
same,Potency,CP185,inactive
same,Potency,CP191,inactive
same,Potency,CP192,inactive
same,Potency,CP194,inactive
same,Potency,CP201,inactive
same,Potency,CP203,inactive
same,Potency,CP211,inactive
same,Potency,CP217,inactive
same,Potency,CP237,inactive
same,Potency,CP238,inactive
same,Potency,CP247,inactive
O=C(O)CCC/C=C\C[C@@H]1[C@@H](/C=C/[C@@H](O)COc2cccc(Cl)c2)[C@H](O)C[C@@H]1O,"activity, negative = inhibition",[1]; [2],11.9%
same,"activity, negative = inhibition",[1]; [3],-6.6%
same,Potency,3D7,inactive
same,Potency,AA1029,inactive
same,Potency,AS120,inactive
same,Potency,ATS189,inactive
same,Potency,ATS95,inactive
same,Potency,C2A,inactive
same,Potency,CP185,inactive
same,Potency,CP191,inactive
same,Potency,CP192,inactive
same,Potency,CP194,inactive
same,Potency,CP201,inactive
same,Potency,CP203,inactive
same,Potency,CP211,inactive
same,Potency,CP215,inactive
same,Potency,CP217,inactive
same,Potency,CP237,inactive
same,Potency,CP238,inactive
same,Potency,CP247,inactive
